Legend:
[1] = target: Serine/threonine-protein kinase pim-2 (Homo sapiens) (UniProt Q9P1W9); conditions: at 1 µM;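 further: each value is a mean of the inhibition measurements against the kinase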
[2] = target: Serine/threonine-protein kinase pim-3 (Homo sapiens) (UniProt Q86V86); conditions: at 0.1 µM
[3] = target: Serine/threonine-protein kinase pim-3 (Homo sapiens) (UniProt Q86V86); conditions: at 1 µM
[4] = target: T1, MAP kinase-activated protein kinase 5 (Homo sapiens) (UniProt Q8IW41); conditions: at 0.1 µM
T1 sequence (whole entry): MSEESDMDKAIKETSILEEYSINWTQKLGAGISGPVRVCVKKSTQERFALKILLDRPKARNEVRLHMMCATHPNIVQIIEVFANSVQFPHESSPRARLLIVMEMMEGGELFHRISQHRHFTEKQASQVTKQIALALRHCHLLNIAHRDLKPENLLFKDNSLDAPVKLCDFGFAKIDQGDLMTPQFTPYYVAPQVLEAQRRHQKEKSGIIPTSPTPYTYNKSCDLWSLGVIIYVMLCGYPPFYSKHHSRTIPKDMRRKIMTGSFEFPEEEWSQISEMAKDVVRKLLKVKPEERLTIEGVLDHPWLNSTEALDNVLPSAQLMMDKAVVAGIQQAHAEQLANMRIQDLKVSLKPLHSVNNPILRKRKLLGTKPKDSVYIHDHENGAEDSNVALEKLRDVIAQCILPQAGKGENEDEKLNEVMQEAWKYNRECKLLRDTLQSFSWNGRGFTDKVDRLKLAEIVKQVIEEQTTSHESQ

[5] = target: T1, MAP kinase-activated protein kinase 5 (Homo sapiens); conditions: at 1 µM
[6] = target: Serine/threonine-protein kinase SIK1 (Homo sapiens) (UniProt P57059); conditions: at 0.1 µM
[7] = target: Serine/threonine-protein kinase SIK1 (Homo sapiens) (UniProt P57059); conditions: at 1 µM
[8] = target: Serine/threonine-protein kinase SIK2 (Homo sapiens) (UniProt Q9H0K1); conditions: at 0.1 µM
[9] = target: Serine/threonine-protein kinase SIK2 (Homo sapiens) (UniProt Q9H0K1); conditions: at 1 µM
[10] = target: T2, Serine/threonine-protein kinase TBK1 (Homo sapiens) (UniProt Q9UHD2); conditions: at 0.1 µM
T2 sequence (whole entry): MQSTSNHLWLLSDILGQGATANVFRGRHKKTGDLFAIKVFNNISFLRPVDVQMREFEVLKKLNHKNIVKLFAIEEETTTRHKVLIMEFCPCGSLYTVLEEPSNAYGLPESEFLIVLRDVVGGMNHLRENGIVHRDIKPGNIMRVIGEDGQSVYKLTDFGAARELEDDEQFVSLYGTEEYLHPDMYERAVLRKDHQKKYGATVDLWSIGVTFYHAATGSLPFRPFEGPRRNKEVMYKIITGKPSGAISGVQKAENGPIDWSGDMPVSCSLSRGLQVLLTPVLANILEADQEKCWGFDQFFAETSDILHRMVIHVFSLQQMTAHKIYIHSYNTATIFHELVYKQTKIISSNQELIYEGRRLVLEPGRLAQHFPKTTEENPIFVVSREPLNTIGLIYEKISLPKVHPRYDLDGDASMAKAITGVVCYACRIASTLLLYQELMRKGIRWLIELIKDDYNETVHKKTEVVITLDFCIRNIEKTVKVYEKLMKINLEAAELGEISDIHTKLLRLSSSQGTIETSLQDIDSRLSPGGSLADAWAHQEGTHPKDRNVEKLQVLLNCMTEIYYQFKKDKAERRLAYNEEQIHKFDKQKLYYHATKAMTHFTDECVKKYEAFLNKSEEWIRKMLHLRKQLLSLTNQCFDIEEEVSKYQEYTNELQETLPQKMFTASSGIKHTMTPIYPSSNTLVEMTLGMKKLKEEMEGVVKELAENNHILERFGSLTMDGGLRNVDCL

[11] = target: T2, Serine/threonine-protein kinase TBK1 (Homo sapiens); conditions: at 1 µM
[12] = target: T3, Testis-specific serine/threonine-protein kinase 1 (Homo sapiens) (UniProt Q9BXA7); conditions: at 0.1 µM
T3 sequence (whole entry): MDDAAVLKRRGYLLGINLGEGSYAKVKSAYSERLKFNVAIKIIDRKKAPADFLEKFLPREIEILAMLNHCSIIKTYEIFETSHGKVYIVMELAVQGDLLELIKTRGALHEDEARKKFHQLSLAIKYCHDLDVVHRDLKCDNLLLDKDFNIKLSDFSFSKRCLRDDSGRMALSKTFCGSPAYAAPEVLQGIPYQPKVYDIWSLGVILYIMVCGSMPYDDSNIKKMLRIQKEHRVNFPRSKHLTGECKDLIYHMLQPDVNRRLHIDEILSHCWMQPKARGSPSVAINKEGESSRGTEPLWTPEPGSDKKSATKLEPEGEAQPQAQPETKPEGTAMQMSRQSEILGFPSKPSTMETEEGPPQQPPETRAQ

[13] = target: T3, Testis-specific serine/threonine-protein kinase 1 (Homo sapiens); conditions: at 1 µM
[14] = target: T4, Testis-specific serine/threonine-protein kinase 2 (Homo sapiens) (UniProt Q96PF2); conditions: at 0.1 µM
T4 sequence (whole entry): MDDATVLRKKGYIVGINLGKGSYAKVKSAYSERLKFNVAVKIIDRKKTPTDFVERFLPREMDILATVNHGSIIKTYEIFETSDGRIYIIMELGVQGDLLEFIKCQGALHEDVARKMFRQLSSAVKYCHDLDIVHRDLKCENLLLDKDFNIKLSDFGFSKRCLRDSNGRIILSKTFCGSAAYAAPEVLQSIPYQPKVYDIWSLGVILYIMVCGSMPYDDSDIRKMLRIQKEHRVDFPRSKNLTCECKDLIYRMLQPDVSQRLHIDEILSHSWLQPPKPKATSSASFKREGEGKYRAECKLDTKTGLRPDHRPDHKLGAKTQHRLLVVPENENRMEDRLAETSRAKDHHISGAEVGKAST

[15] = target: T4, Testis-specific serine/threonine-protein kinase 2 (Homo sapiens); conditions: at 1 µM
[16] = target: Casein kinase I isoform alpha (Homo sapiens) (UniProt P48729); conditions: at 0.1 µM
[17] = target: Casein kinase I isoform alpha (Homo sapiens) (UniProt P48729); conditions: at 1 µM
[18] = target: Casein kinase I isoform gamma-1 (Homo sapiens) (UniProt Q9HCP0); conditions: at 0.1 µM
[19] = target: Casein kinase I isoform gamma-1 (Homo sapiens) (UniProt Q9HCP0); conditions: at 1 µM
[20] = target: Casein kinase I isoform gamma-2 (Homo sapiens) (UniProt P78368); conditions: at 0.1 µM;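 further: values are mean inhibition figures reported as part of the GSK PKIS dataset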
Sequence of Casein kinase I isoform gamma-2 (Homo sapiens) (P78368 whole entry, looked up, canonical isoform): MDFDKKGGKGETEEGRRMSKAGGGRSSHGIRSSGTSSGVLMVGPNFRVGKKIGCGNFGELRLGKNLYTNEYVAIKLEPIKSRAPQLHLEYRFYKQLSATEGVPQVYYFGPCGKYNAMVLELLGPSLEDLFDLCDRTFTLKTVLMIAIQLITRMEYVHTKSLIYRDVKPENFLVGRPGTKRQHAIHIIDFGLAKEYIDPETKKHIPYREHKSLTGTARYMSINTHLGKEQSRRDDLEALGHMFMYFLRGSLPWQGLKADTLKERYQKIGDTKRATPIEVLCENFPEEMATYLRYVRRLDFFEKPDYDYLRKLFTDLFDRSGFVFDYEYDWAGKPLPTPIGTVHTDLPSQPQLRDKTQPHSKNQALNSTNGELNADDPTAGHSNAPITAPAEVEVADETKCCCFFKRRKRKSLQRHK

Sequence of Casein kinase I isoform alpha (Homo sapiens) (P48729 2-337 limits assumed): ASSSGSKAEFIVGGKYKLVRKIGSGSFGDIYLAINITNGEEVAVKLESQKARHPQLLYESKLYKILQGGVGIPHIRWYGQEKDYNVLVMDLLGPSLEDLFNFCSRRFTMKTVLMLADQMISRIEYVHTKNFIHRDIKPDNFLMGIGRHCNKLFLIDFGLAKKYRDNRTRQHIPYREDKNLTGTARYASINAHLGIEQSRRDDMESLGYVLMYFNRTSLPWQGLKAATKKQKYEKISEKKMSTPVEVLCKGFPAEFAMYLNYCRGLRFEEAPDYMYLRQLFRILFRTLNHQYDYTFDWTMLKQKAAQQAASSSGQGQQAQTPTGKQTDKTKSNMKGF
Sequence of Serine/threonine-protein kinase pim-2 (Homo sapiens) (Q9P1W9 whole entry, looked up): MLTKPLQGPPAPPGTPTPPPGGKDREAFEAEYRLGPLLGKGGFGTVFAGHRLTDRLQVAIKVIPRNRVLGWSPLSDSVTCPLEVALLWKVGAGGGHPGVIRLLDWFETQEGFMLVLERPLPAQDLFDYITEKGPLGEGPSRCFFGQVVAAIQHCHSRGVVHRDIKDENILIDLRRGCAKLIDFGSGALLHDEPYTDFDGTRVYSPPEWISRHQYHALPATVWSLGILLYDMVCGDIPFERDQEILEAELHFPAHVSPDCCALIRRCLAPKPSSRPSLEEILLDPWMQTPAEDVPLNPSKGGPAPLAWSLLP
Sequence of Serine/threonine-protein kinase SIK2 (Homo sapiens) (Q9H0K1 whole entry, looked up): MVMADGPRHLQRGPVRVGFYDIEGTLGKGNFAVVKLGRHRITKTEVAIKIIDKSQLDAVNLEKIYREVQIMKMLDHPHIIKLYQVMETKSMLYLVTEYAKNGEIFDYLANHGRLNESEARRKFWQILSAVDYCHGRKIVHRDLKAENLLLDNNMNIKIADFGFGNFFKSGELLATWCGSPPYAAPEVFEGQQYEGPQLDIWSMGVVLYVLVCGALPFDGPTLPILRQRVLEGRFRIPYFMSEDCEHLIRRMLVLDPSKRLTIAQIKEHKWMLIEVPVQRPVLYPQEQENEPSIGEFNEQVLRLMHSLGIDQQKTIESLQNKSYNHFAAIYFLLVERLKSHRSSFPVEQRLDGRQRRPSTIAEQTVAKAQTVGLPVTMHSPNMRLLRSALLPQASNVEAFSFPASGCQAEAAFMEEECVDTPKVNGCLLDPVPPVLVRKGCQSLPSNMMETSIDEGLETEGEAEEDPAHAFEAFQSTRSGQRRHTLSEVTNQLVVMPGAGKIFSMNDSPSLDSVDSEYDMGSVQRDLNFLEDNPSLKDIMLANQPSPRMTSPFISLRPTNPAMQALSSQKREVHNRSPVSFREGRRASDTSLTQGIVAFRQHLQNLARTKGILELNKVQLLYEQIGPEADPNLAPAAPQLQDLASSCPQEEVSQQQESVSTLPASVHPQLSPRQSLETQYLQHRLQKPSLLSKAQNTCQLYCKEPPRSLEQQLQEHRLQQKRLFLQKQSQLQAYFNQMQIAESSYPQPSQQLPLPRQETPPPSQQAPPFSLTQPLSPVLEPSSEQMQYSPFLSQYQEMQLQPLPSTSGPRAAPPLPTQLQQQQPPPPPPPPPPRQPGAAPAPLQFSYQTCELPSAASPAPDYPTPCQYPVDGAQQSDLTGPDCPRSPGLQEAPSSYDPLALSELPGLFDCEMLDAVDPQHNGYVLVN
Sequence of Serine/threonine-protein kinase SIK1 (Homo sapiens) (P57059 whole entry): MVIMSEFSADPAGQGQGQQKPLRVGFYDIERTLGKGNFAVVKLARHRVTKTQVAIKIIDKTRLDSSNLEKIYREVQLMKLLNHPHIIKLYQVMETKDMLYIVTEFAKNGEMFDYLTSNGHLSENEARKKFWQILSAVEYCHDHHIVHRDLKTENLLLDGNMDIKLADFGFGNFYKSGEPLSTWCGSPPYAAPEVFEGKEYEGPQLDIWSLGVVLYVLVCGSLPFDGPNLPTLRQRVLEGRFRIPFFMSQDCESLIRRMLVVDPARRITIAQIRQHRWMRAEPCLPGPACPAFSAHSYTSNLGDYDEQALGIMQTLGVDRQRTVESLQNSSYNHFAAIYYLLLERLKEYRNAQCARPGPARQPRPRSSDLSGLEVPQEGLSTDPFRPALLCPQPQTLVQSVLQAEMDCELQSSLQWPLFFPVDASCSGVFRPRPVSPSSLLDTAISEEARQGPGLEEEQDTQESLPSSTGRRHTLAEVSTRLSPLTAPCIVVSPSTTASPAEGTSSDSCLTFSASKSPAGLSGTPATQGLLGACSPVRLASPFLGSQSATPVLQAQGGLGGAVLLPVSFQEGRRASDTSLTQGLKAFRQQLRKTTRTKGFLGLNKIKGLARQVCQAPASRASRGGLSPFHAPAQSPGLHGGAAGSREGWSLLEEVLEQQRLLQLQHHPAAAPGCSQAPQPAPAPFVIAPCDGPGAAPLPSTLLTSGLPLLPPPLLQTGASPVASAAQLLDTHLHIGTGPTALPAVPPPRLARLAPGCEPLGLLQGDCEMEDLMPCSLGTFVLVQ
Sequence of Casein kinase I isoform gamma-1 (Homo sapiens) (Q9HCP0 whole entry, looked up, canonical isoform): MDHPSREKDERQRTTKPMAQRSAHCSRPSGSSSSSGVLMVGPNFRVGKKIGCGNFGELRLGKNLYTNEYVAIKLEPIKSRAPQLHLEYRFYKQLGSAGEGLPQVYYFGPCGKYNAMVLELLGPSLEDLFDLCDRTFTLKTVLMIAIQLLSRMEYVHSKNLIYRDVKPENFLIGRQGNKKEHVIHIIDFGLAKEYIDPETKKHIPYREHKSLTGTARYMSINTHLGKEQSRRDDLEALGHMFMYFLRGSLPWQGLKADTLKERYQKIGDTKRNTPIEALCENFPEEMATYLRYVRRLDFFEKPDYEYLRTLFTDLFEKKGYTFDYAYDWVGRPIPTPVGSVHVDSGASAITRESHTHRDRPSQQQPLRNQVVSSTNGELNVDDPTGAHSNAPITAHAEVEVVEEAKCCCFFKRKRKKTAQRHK

| SMILES | inhibition [1] [%] | inhibition [2] [%] | inhibition [3] [%] | inhibition [4] [%] | inhibition [5] [%] | inhibition [6] [%] | inhibition [7] [%] | inhibition [8] [%] | inhibition [9] [%] | inhibition [10] [%] | inhibition [11] [%] | inhibition [12] [%] | inhibition [13] [%] | inhibition [14] [%] | inhibition [15] [%] | inhibition [16] [%] | inhibition [17] [%] | inhibition [18] [%] | inhibition [19] [%] | inhibition [20] [%] |
| --- | --- | --- | --- | --- | --- | --- | --- | --- | --- | --- | --- | --- | --- | --- | --- | --- | --- | --- | --- | --- |
| COc1cc(Nc2ncc(-c3ccccc3)o2)cc(OC)c1OC | 1.06 | 0.31 | 1.87 | -0.54 | 0.01 | 0.98 | 27.4 | 3.12 | 30.6 | 2.26 | 13.7 | 0.03 | -0.04 | -1.14 | -1.3 | -0.72 | 1.29 | -1.4 | -0.76 | -1.34 |
| Cc1ccc(C(=O)NC(C)C)cc1-c1ccc(C(=O)NCC2CC2)cc1 | 1.24 | 1.28 | 2.53 | -1.12 | -1.11 | -0.49 | -1.49 | 0.37 | -9.28 | -1.37 | -1.07 | -1.97 | -1.52 | -1.67 | -1.52 | -3.83 | -5.5 | -2.95 | -2.32 | -2.65 |
| Fc1ccc(-c2c(-c3ccncc3)nc3n2CCS3)cc1 | -3.85 | 0.35 | 0.43 | 1.37 | 1.61 | 5 | 7.55 | 5.11 | 5.89 | 0.11 | 2.15 | 2.46 | 2.91 | 1.87 | 2.38 | 2.51 | 4.21 | -1.2 | -0.38 | -1.41 |
| FC(F)(F)c1cccc(Nc2nccc(-c3cnn4nc(-c5ccccc5)ccc34)n2)c1 | 1.06 | -0.15 | -0.3 | 0.76 | 0.4 | -0.41 | 7 | 2.43 | 5.47 | -0.2 | 4.35 | 1.23 | 2.01 | 1.62 | 0.24 | -0.33 | 1.52 | 2.48 | 2.54 | 2.27 |
| COc1cc2ncn(-c3cc(OCc4cccs4)c(C(N)=O)s3)c2cc1OC | -1.58 | 3.33 | 8.26 | 2.5 | 5.17 | 4.36 | 23.7 | 6.37 | 24.9 | 3.06 | 16.7 | 4.25 | 8.81 | 2.91 | 7.11 | 2 | 3.36 | -0.26 | -1.01 | -1.54 |
| CCN(CC)Cc1ccc(Nc2nccc(-c3cnn4ncccc34)n2)cc1 | -0.59 | 6.38 | 37.2 | 1.44 | 2.13 | 2.61 | 24.1 | 10.8 | 47.2 | 5.04 | 12.3 | 5.5 | 26.5 | 0.81 | 2.16 | 15.2 | 54.3 | 2.36 | 6.01 | 1.79 |
| COc1cc2ncn(-c3cc(OCCc4ccccc4)c(C(N)=O)s3)c2cc1OC | 0.47 | -1.48 | -2.48 | 0.21 | -0.58 | 3.59 | 9.48 | 1.23 | 3.75 | 0.96 | 22.3 | 1.85 | 2.26 | -0.18 | -0.8 | 2.37 | 3.77 | 3.01 | 5.65 | 2.92 |
| CCS(=O)(=O)c1ccc(OC)c(Nc2ncc(-c3cccc(-c4ccccc4F)c3)o2)c1 | 0.73 | 3.42 | 0.84 | 0.06 | -0.29 | 0.43 | 2.58 | -1.84 | 6.03 | 0.72 | 5.42 | 0.94 | -0.72 | 0.42 | -0.69 | -0.76 | 4.53 | 0.32 | 0.08 | -0.86 |
| c1ccc(Oc2ccc(Nc3ncc(-c4ccccc4)o3)cc2)cc1 | 0.53 | 0.36 | 1.18 | 0.66 | 0.94 | 2.57 | 3.12 | 1.87 | 1.2 | 3.15 | 2.41 | 1.11 | 1.56 | 0.35 | 0.74 | 5.38 | 7.2 | 0.74 | 2.02 | 0.49 |
| Nc1nccc(-c2c(-c3ccc(F)cc3)ncn2C2CCC(O)CC2)n1 (stereo not given) | 0.53 | 0.04 | 0.35 | -0.92 | -0.32 | 0.06 | 4.75 | -0.25 | 28.6 | 5.52 | 1.41 | -2.82 | -1.96 | -1.46 | -0.41 | 62.4 | 90.1 | -1.19 | 5.79 | -1.13 |
| NCc1ccc(-n2c(-c3nonc3N)nc3cnccc32)cc1 | 45.2 | 16.4 | 68.5 | 1.5 | 1.55 | 5.74 | 11.6 | 5.87 | 15.8 | 4.35 | 11.6 | 9.68 | 32.2 | 3.06 | 3.08 | 3.56 | 9.76 | 5.74 | 8.48 | 3.49 |
